mHTT CaM bind – mutant huntingtin-calmodulin interaction inhibitors – biochemical, AlphaScreen, primary screen; actives 3.6% (n = 190,000); inhibition, % at 15 µM; AlphaScreen His-mHTT/GST-CaM binding, luminescence; P42858;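 also: 0% = both proteins with DMSO and 100% = one protein alone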
Pf apPOL inh – Pf-apPOL inhibitors, biochemical, fluorescence; Recombinant Pf-apPOL, molecular beacon fluorescence, 1.5 h; AID 1794808, 2022; actives 0.25% (n = 210,000); inhibition, % at 10 µM
The depositor's hits bear a star; nt = no result given. Hits are enriched below; roughly 3.5% of the tested compounds scored in any of these assays. Rule as the data show it: active = inhibition above about 50%; inactive = the rest.

SMILES	mHTT CaM bind	Pf apPOL inh
O=C1/C(=C/c2ccc([N+](=O)[O-])cc2)C=C(c2ccccc2)N1c1ccc(F)cc1	18	0
O=C(c1ccccc1F)N1CCC(OCc2nc(C3CC3)no2)CC1	1	-11
N#C/C(=C\c1ccc(-c2ccccc2)o1)C(=O)Nc1cccc2ncccc12	29	4
O=C(CN1CCC(c2nc(-c3cccs3)no2)CC1)NC1CCCCC1	-4	1
O=C(NCC(O)c1cccs1)Nc1ccccc1C(F)(F)F (configuration not stated)	-19	4
O=C(NCCCN1CCOCC1)c1cc2nc(-c3cccs3)cc(C(F)(F)Cl)n2n1	25	-4
O=C(c1cnccn1)N1CCn2c(nnc2-c2ccccc2)C1	2	-4
Fc1ccccc1Cn1nnc(-c2ccccc2Cl)n1	-74	-11
CCC(C)c1ccc(OCCCN2CCN(C)CC2)cc1 (configuration not stated)	3	-7
CC(=O)N1CCc2cc(Br)cc(S(=O)(=O)NCCc3cccc(C)c3)c21	55*	-7
Cc1ccc(Nc2c(C(=O)NCc3ccc(F)cc3)cnc3c2c(C)nn3C)cc1	94*	-4
O=C(CN1CCN(Cc2ccccc2)CC1)N1CCCc2c1c(=O)oc1ccc(O)cc21	57*	3
O=C(Nc1ccc(O)c(-c2nc3ccccc3s2)c1)c1ccc(F)cc1	3	0
COc1ccccc1NC1=CC(=NS(=O)(=O)c2ccccc2)c2ccccc2C1=O	94*	3
CCCn1cc2c3c(cccc31)CN(C(=O)CC(C)(C)C)CC2	17	-3
COc1cccc(CN2CCC(c3nc(C4CC4)n[nH]3)CC2)c1	-2	-8
COc1ccc(Cl)cc1NC(=O)c1c(NCc2cccs2)sc2c1CCC2	26	-15
COc1ccc(N=Cc2ccc(O)c3c2OC(N)=C(C#N)C3c2cccc([N+](=O)[O-])c2)cc1 (configuration not stated)	99*	-6
COc1ccc(OC)c(NC(=O)c2c(NCc3ccccn3)sc3c2CCCC3)c1	59*	-18
Cc1nn2c(=O)/c(=C/c3ccc(Br)cc3)sc2nc1=O	-2	-6
COc1cc(/C=c2\sc3nc(=O)c(-c4ccccc4)nn3c2=O)cc(OC)c1OC	0	1
Cc1[nH]c2ccccc2c1SCCNC(=O)COc1ccc(Cl)cc1Cl	93*	-22
Cc1ccsc1C(O)CNC(=O)Nc1ccc2c(c1)OCO2 (configuration not stated)	-11	0
O=C(c1cnn2c(C(F)(F)F)cc(-c3ccco3)nc12)N1CCCC1c1ccc(F)cc1 (configuration not stated)	17	-3
COc1ccc(/C=C2\SC(=O)N(CNc3ccccc3OC)C2=O)cc1	32	-2
SMILES	mHTT CaM bind	Pf apPOL inh
O=C(NCCc1ccccc1)C1CC(=O)N(CCc2c[nH]c3ccc(Cl)cc23)C1 (configuration not stated)	90*	-2
Cc1ccc(NC(=O)CCS(=O)(=O)c2ccc(Br)cc2)nc1	-2	10
CCOC(=O)Cc1ccc(NC(=O)N2CCC3(CC2)Nc2ccccc2-n2cccc23)cc1	76*	4
CCOC(=O)c1ccc(NC(=O)COc2cccc3c2CCN(CC)C3=O)cc1	-2	-1
Cc1ccc(C(=O)N2CCC(n3nc(-c4ccsc4)ccc3=O)CC2)cc1	100*	0
O=Nc1ccc(NOC(=O)/C=C/c2ccccc2)cc1	73*	-8
O=C(Oc1ccc2c(c1)OC(=Cc1ccco1)C2=O)c1ccccc1	9	-1
CC1(C)CC(=O)C2=C(C1)c1c(ccc3ncccc13)NC2c1ccccc1 (configuration not stated)	19	-1
Nc1nc(NC(=O)c2ccc([N+](=O)[O-])cc2)nn1-c1ccccc1	-4	-7
O=C1NC2(Nc3sc4c(c31)CCCC4)C(=O)Nc1ccccc12 (configuration not stated)	23	18
CCOc1ccccc1/C=C1/N=C(c2cccc(Br)c2)OC1=O	4	-9
CCOc1ccc(/C=C2\SC(=NS(=O)(=O)c3ccc(C)cc3)NC2=O)cc1	51*	-3
CCCCC(=O)NC(c1ccccc1)c1ccc2cccnc2c1O (configuration not stated)	100*	-2
Cc1ccc(OCC(=O)Nc2ccc(F)cc2)cc1	-12	2
Cc1nc(C(=O)NCc2ccc(N3CCCC3)cc2)c(C)n1C1CCN(C)CC1	55*	1
O=C(Nc1ccc2c(c1)N(C(=O)c1ccco1)CC2)c1cc(=O)c2ccccc2o1	-4	-11
CSC1=NSC2=NC(=O)/C(=C\c3ccc(C)o3)C(=N)N12	1	7
Cc1cc(C)c(C#N)c(SCc2nc(-c3ccc(OC(F)(F)F)cc3)no2)n1	nt	-6
O=C(Nc1cccc(F)c1)C1CC(=O)N(CCc2c[nH]c3ccc(F)cc23)C1 (configuration not stated)	18	-4
CCCOc1ccc(CNC(=O)c2cc3c(s2)CN(C2CC2)C3)cc1	20	-5
CC(=O)N(C)CC(=O)N1N=C(c2ccc(C)c(C)c2)CC1c1ccccc1 (configuration not stated)	54*	-2
O=C1/C(=C/c2ccc3c(c2)OCO3)N=C2CCCCCN12	3	-3
COc1cc([N+](=O)[O-])cc2c1NC(c1ccccc1)C1CC=CC21 (configuration not stated)	46	9
O=C(Nc1nccs1)c1ccc(NC(=O)c2ccccc2-c2ccccc2C(=O)O)cc1	84*	-1
O=C(Nc1nc2c(s1)CCC2)C1CCCN1S(=O)(=O)c1ccc(F)cc1 (configuration not stated)	3	0
SMILES	mHTT CaM bind	Pf apPOL inh
O=C(Cn1[nH]c2c(cnc3ccc(F)cc32)c1=O)Nc1ccc(Br)cc1	64*	0
CC1CCN(c2ccc(-c3noc(C(=O)NC(C)C)n3)cc2)CC1	-7	2
CCn1c(=O)c2c(ncn2Cc2ccccc2)n(-c2cccc(C)c2)c1=O	20	-3
COc1cc(C=Nc2ccccc2O)c([N+](=O)[O-])cc1OC	86*	-6
O=C(Cc1ccccc1Cl)Nc1nnc(COc2ccccc2)o1	84*	-9
O=C(c1cc(-c2ccco2)[nH]n1)N1CCC(COCc2ccccc2)CC1	59*	0
Cc1ccc(-c2ccc(CN3C(C)C(=O)N(Cc4cn(Cc5ccco5)nn4)CCS3(=O)=O)cc2)cc1 (configuration not stated)	19	-7
O=C(Nc1cc(-c2ccco2)nn1CCO)c1ccc(S(=O)(=O)N2CCOCC2)cc1	26	8
COc1ccc(OCC(=O)N2CCC3(CC2)Nc2cccnc2NC3=NC(C)(C)C)cc1	16	-1
O=C1OC(Nc2ccc([N+](=O)[O-])cc2O)c2ccccc21 (configuration not stated)	3	-2
CC(=Cc1ccccc1)C=C1SC(=S)N(C(Cc2ccccc2)C(=O)O)C1=O (configuration not stated)	85*	-135
Cc1ccc(NC(=O)N2CCCC(C)(C(=O)NCc3ccc(F)cc3)C2)c(Cl)c1 (configuration not stated)	5	-4
O=[N+]([O-])c1cccc(/C=C/c2ccccn2)c1	-2	67*
Cn1c(=O)c2c(ncn2CC(=O)Nc2nnc(C(C)(C)C)s2)n(C)c1=O	1	-19
CN1CCN(Cc2c(O)ccc3c2OC(=Cc2cc(Br)cc4c2OCOC4)C3=O)CC1	26	10
COc1nc(-c2cccs2)cc(-c2ccc(C)cc2)c1C#N	-36	53*

Assay outcomes: PubChem, University of Kansas High Throughput Screening Laboratory
